According to PubChem BioAssay:
Where “and” joins values, the source holds several entries; their conditions need not be identical. Equal values may be shown once. Results filed as inconclusive are left out. Calls of active or inactive are those of the source.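 Rule for the calls, unless noted: active = compounds whose cell count with miR-34 switched on is under 0.7 times the count with it off; inactive = the rest.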

Key:
[1] = sensitizers of A549 cells to miR-34 induction, primary screen, imaging, A549 dox-inducible miR-34, nuclei and caspase counts (AID 1347080); conditions: A549 miR-34 inducible, Hoechst nuclei count, 48 h
[2] = viability rescue of complex I mutant cybrids, primary screen, cell-based, galactose medium, ATP luminescence (AID 1645843;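 active = z-score of at least 1.8 in each of two replicates, scored against plate mean and spread of sample wells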;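 note: positive z means more ATP and so rescue of galactose-driven cybrid death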); conditions: complex I mutant cybrid cells, 72 h, stronger effect = higher value
[3] = target: ATP-dependent translocase ABCB1 (Homo sapiens) (UniProt P08183); assay: MDR1 (ABCB1) efflux transporter inhibition, cell-based (AID 377; in the data active = fluorescence slope change above about 50%); conditions: MDR1-expressing cells, fluorescent substrate accumulation slope; stronger effect = higher value; concentration not given here
[4] = hESC survival regulators, cell-based (AID 493140; call rule not given here;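 note: cells exposed to compounds for four days before counting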); conditions: human embryonic stem cell survival screen; stronger effect = higher value
[5] = liver-stage malaria parasite growth inhibition, primary screen, cell-based, HepG2, luciferase luminescence, HepG2 viability (AID 624349; in the data active = parasite load remaining mostly below about 12%, no sharp cut-off; inactive = mostly above about 10%;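 note: 100% = mean of DMSO negative control wells on the same plate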); conditions: P. berghei liver stage in HepG2, luciferase luminescence, concentration not given here; parasite load remaining: stronger effect = lower value; viability: measured here: HepG2 viability without parasites
[6] = survival rescue of mitochondrial mutant cells in low glucose, primary screen, MELAS cybrids, Rieske KO mouse fibroblasts, CellTiter-Glo (AID 1508586;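 active = mean z-score across replicates of 1.96 or higher in either the MELAS or the Rieske mutant cell line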;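 note: z relative to plate mean and SD of compound and empty wells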)
[7] = circadian clock period modulators, cell-based, LOPAC library, luminescence reporter (AID 2774; call rule not given here;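 note: values are relative to mean of DMSO wells on each plate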); conditions: circadian reporter cells, at 7 µM, actives lie on both sides
[8] = tested on: Hepatitis C virus NS3 helicase; assay: HCV NS3 helicase inhibitors, primary screen, biochemical, fluorescence polarization, LOPAC1280 library (AID 687035; in the data active = inhibition above about 37%); conditions: Purified HCV NS3 helicase, Cy5-dT15 ssDNA binding fluorescence polarization; stronger effect = higher value; concentration not given here
[9] = Cy5 fluorescence quenching or enhancement artefacts, artefact control for HCV NS3 helicase inhibitor project, biochemical, LOPAC1280 (AID 687037; call rule not given here); conditions: Cy5-DNA-NS3h complex fluorescence interference counterscreen
[10] = Cy5 fluorescence interference with SSB-bound oligo, artefact control for HCV NS3 helicase inhibitor project, biochemical, NIH Clinical Collection, E. coli SSB (AID 743268; call rule not given here)
[11] = tested on: Hepatitis C virus NS3 helicase; assay: HCV NS3 helicase inhibitors, primary screen, biochemical, fluorescence polarization, NIH Clinical Collection (AID 743270; call rule not given here); conditions: NS3 helicase binding to Cy5-dT15 DNA, stronger effect = higher value, concentration not given here
[12] = target: Single-stranded DNA-binding protein (Escherichia coli (strain K12)) (UniProt P0AGE0); assay: E. coli SSB displacement from DNA, counter-screen for HCV NS3 helicase inhibitor project, biochemical, fluorescence polarization, NIH Clinical Collection (AID 743271; in the data active = inhibition above about 28%); conditions: stronger effect = higher value, concentration not given here
[13] = fluorescence interference in NS3h assay format, artefact control for HCV NS3 helicase inhibitor project, biochemical, NIH Clinical Collection (AID 743272; call rule not given here;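 note: HCV NS3 helicase with a Cy5 labelled single stranded DNA probe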); conditions: fluorescence interference counterscreen, stronger effect = lower value
[14] = measured here: relative caspase fold change +Dox/-Dox
[15] = measured here: total cells with miR-34 induction, stronger effect = lower value
[16] = measured here: total cells without miR-34 induction
[17] = stronger effect = lower value, cell number ratio, induced over uninduced

ATP-dependent translocase ABCB1 (Homo sapiens), sequence (P08183 whole entry, looked up): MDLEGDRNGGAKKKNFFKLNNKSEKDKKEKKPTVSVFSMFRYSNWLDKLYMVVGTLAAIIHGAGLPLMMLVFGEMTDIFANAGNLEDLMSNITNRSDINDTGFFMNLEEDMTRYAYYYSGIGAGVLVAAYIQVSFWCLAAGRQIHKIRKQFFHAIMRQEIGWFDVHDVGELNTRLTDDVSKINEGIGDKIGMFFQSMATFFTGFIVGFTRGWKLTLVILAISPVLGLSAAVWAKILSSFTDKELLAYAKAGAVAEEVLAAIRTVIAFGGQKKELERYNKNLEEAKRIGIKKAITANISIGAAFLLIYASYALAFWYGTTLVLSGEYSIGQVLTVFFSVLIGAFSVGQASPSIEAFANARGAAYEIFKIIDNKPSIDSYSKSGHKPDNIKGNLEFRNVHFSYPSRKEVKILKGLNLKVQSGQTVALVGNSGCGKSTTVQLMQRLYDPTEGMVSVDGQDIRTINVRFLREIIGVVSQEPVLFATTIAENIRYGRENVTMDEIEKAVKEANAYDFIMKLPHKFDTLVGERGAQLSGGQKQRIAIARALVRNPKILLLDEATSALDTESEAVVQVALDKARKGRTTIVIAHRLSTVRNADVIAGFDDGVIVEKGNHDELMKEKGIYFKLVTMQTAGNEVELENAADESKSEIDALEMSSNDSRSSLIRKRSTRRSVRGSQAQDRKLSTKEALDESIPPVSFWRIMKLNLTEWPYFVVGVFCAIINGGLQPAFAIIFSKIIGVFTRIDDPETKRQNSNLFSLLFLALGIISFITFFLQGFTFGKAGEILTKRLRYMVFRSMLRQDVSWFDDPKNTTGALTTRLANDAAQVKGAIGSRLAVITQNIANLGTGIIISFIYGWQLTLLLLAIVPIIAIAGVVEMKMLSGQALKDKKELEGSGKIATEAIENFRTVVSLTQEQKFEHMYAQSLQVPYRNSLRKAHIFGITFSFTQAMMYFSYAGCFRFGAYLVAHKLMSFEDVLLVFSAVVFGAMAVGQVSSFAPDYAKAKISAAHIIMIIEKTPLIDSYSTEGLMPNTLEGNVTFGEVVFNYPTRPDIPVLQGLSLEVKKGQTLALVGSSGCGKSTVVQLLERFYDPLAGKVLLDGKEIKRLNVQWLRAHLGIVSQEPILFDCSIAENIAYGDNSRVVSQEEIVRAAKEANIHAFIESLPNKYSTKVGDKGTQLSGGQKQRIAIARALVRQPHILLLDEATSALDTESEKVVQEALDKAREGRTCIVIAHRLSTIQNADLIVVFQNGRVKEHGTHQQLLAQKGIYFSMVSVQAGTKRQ

Nc1cc2c(ncn2CCOCP(=O)(O)O)c(=O)[nH]1
fold change ([1]; stronger effect = lower value): 1.06 (inactive)
fold change [1, 14]: 1.02
cell count [1, 15]: 3380
cell count [1, 16]: 3200
z-score [2]: -0.655 (inactive)

C(#CCN1CCCC1)CN1CCCC1
fluorescence slope change [3]: 19.7% (inactive)
survival [4]: 6.42 (inactive)
parasite load remaining [5]: 82.8% (inactive) and 98.5% (inactive)
viability [5]: 112% and 92.6%
fold change [1, 17]: 0.85 (inactive)
fold change [1, 14]: 1.28
cell count [1, 15]: 8550
cell count [1, 16]: 10100
z-score ([6]; MELAS cybrid survival, CellTiter-Glo 48 h, stronger effect = higher value): 0.0358 (inactive)
z-score ([6]; Rieske KO mouse fibroblast survival, CellTiter-Glo 72 h): -0.183

CNCC(O)c1ccc(O)c(OC)c1 (stereo not given)
fluorescence slope change [3]: 189% (active)
survival [4]: 30.2 (inactive)
parasite load remaining [5]: 40.2% (inactive) and 98.3% (inactive)
viability [5]: 47.9% and 90.3%
fold change [1, 17]: 0.905 (inactive)
fold change [1, 14]: 1.46
cell count [1, 15]: 8830
cell count [1, 16]: 9760

C[C@H]1C2Cc3ccc(O)cc3C1(C)CCN2CC1CC1 (stereo not given in full)
period change [7]: -0.055 h (inactive)
fold change ([1]; stronger effect = lower value): 0.949 (inactive)
fold change [1, 14]: 1.14
cell count [1, 15]: 10600
cell count [1, 16]: 11200
z-score [2]: -0.12 (inactive)

CCCCC/C=C\C/C=C\C/C=C\C/C=C\CCCC(=O)NCCc1ccc(O)c(O)c1
survival [4]: 69.6 (inactive)
fold change [1, 17]: 0.953 (inactive)
fold change [1, 14]: 1.09
cell count [1, 15]: 5250
cell count [1, 16]: 5510

C/C=C1/C[N+]2(C)CCC34C(=C(C=O)[C@H]1C[C@@H]32)Nc1ccccc14 (stereo not given in full)
fluorescence slope change [3]: 21.2% (inactive)
survival [4]: 3.83 (inactive)
parasite load remaining [5]: 95% (inactive)
viability [5]: 101%
fold change ([1]; stronger effect = lower value): 0.931 (inactive)
fold change [1, 14]: 1.21
cell count [1, 15]: 8700
cell count [1, 16]: 9340

CN1CC[C@]2(c3cccc(O)c3)Cc3nc4ccccc4cc3CC2C1 (stereo not given in full)
fold change [1, 17]: 0.813 (inactive)
fold change [1, 14]: 1.31
cell count [1, 15]: 7470
cell count [1, 16]: 9190
z-score [2]: -0.555 (inactive)

CC(C)(O)[C@@H]1[C@H]2OC(=O)[C@@H]1[C@]1(O)C[C@H]3O[C@]34C(=O)O[C@H]2[C@]14C (tested in a mixture with another compound)
period change [7]: -0.105 h (inactive)
parasite load remaining [5]: 96.3% (inactive)
viability [5]: 67.1%
inhibition [8]: -5% (inactive)
fluorescence ratio (interference) [9]: 1 (inactive)
fluorescence ratio [10]: 1 (inactive)
inhibition [11]: 0.4% (inactive)
inhibition [12]: -0.1% (inactive)
fluorescence ratio [13]: 0.9 (inactive)
fold change ([1]; stronger effect = lower value): 1.06 (inactive)
fold change [1, 14]: 1.05
cell count [1, 15]: 11200
cell count [1, 16]: 10500
z-score [2]: 0.54 (inactive)

NC(Cn1oc(=O)[nH]c1=O)C(=O)O (stereo not given)
period change [7]: -0.055 h (inactive)
fold change ([1]; stronger effect = lower value): 0.991 (inactive)
fold change [1, 14]: 0.896
cell count [1, 15]: 10000
cell count [1, 16]: 10100
z-score [2]: 0.64 (inactive)

CCCCCCCCCCCCCCCCOC[C@H](COP(=O)([O-])OCC[N+](C)(C)C)OC(C)=O
survival [4]: 57.8 (inactive)
fold change ([1]; stronger effect = lower value): 0.933 (inactive) and 0.881 (inactive)
fold change [1, 14]: 1.16 and 1.84
cell count [1, 15]: 5630 and 5430
cell count [1, 16]: 6040 and 6160

Oc1ccc2c3c1OC1c4[nH]c5ccccc5c4C[C@@]4(O)C(C2)N(CC2CC2)CC[C@]314 (stereo not given in full)
fold change ([1]; stronger effect = lower value): 0.943 (inactive)
fold change [1, 14]: 1.78
cell count [1, 15]: 8150
cell count [1, 16]: 8650
z-score [2]: -0.925 (inactive)

CC(C)C[C@H]1C(=O)N2CCC[C@H]2[C@]2(O)O[C@](NC(=O)[C@@H]3C=C4c5cccc6[nH]cc(c56)C[C@H]4N(C)C3)(C(C)C)C(=O)N12
fluorescence slope change [3]: 95.9% (active)
survival [4]: 9.42 (inactive)
parasite load remaining [5]: 59.7% (inactive)
viability [5]: 94.6%
fold change ([1]; stronger effect = lower value): 0.917 (inactive)
fold change [1, 14]: 1.12
cell count [1, 15]: 7540
cell count [1, 16]: 8220

C[C@]12CCC(=O)C=C1CCC1C2CC[C@@]2(C)C1CC[C@]2(C)O (stereo not given in full)
fold change ([1]; stronger effect = lower value): 1.16 (inactive)
fold change [1, 14]: 0.795
cell count [1, 15]: 2670
cell count [1, 16]: 2300
z-score [2]: -1.03 (inactive)

CC[C@H]1CN2CCC1C[C@H]2[C@H](O)c1ccnc2ccc(OC)cc12 (stereo not given in full)
survival [4]: 6.08 (inactive)
parasite load remaining [5]: 83.6% (inactive) and 51.6% (inactive)
viability [5]: 106% and 80.9%
fold change [1, 17]: 0.867 (inactive)
fold change [1, 14]: 1.17
cell count [1, 15]: 8140
cell count [1, 16]: 9390

C/C=C1/C[C@@H](C)[C@](O)(CO)C(=O)OCC2=CCN3CC[C@@H](OC1=O)[C@@H]23
fluorescence slope change [3]: 18.1% (inactive)
survival [4]: 3.83 (inactive)
parasite load remaining [5]: 209% (inactive) and 79.8% (inactive)
viability [5]: 107% and 75%
fold change ([1]; stronger effect = lower value): 0.877 (inactive)
fold change [1, 14]: 2.22
cell count [1, 15]: 8650
cell count [1, 16]: 9870

CN1CCC(c2ccc(F)cc2)C(COc2ccc3c(c2)OCO3)C1 (stereo not given)
fold change [1, 17]: 0.906 (inactive)
fold change [1, 14]: 1.59
cell count [1, 15]: 7350
cell count [1, 16]: 8110
z-score [2]: -1.4 (inactive)
